Laboratory results from PubChem BioAssay (Tox21).
Results filed as inconclusive are left out. Active and inactive are the calls of the source. Calls follow the shape of the dose curve; as a rule, active = well fitted curve in the direction sought with a large enough effect in the repeat runs; inconclusive = weak or mixed curves; inactive = no such curve, though single readings can be large; an effect the other way counts as inactive or inconclusive.

Experiments:
[1] = A CellTox Green Cytotoxicity Assay to monitor cytotoxicity in HepG2 cells - 16 hour (AID 1224876); also: nearly all actives have a fitted effect of over 45% in size
Procedure, shortened: (§1)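 Real-time, homogeneous cytotoxicity readout: dead-cell DNA staining by CellTox Green in HepG2 monolayers, fluorescence measured at timed intervals up to 40 h of continuous compound exposure.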

[2] = qHTS RealTime-Glo MT Cell Viability Assay in HepG2 cells - 32 hour (AID 1224877); also: nearly all actives have a fitted effect of over 55% in size
Procedure, shortened: (§2)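 Tox21 10K library screened in qHTS format on HepG2 cells carrying RealTime-Glo reagents. Compounds were added after a 5 h preincubation, and the luminescent signal from continuous culture was measured repeatedly during 40 h treatment.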

[3] = A CellTox Green Cytotoxicity Assay to monitor cytotoxicity in HepG2 cells - 24 hour (AID 1224878); also: nearly all actives have a fitted effect of over 45% in size
Procedure, shortened: as §1

[4] = A CellTox Green Cytotoxicity Assay to monitor cytotoxicity in HepG2 cells - 40 hour (AID 1224879); also: nearly all actives have a fitted effect of over 40% in size
Procedure, shortened: as §1

[5] = qHTS RealTime-Glo MT Cell Viability Assay in HEK293 cells - 0 hour (AID 1224880); also: top concentration of the series differs between compounds; nearly all actives have a fitted effect of over 45% in size
Procedure, shortened: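 Nonlytic bioluminescent viability monitoring. HEK293 at 600 cells/well with reagent; 5 h settle; compound transfer by pintool; plates held at 37 C and read at set time points.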

[6] = A CellTox Green Cytotoxicity Assay to monitor cytotoxicity in HepG2 cells - 0 hour (AID 1224882); also: nearly all actives have a fitted effect of over 35% in size
Procedure, shortened: as §1

[7] = qHTS RealTime-Glo MT Cell Viability Assay in HepG2 cells - 16 hour (AID 1224885); also: nearly all actives have a fitted effect of over 50% in size
Procedure, shortened: as §2

[8] = A CellTox Green Cytotoxicity Assay to monitor cytotoxicity in HEK293 cells - 32 hour (AID 1224881); also: nearly all actives have a fitted effect of over 40% in size
Procedure, shortened: (§3)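 Cytotoxicity was tracked continuously in HEK293 cells by a DNA-binding dye excluded from viable cells. Compounds were transferred in DMSO 5 h after seeding; fluorescence was recorded at intervals up to 40 h.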

[9] = A CellTox Green Cytotoxicity Assay to monitor cytotoxicity in HepG2 cells - 32 hour (AID 1224883); also: nearly all actives have a fitted effect of over 50% in size
Procedure, shortened: as §1

[10] = A CellTox Green Cytotoxicity Assay to monitor cytotoxicity in HEK293 cells - 8 hour (AID 1224884); also: nearly all actives have a fitted effect of over 35% in size
Procedure, shortened: as §3
% is scaled to controls: 0 for no effect and ±100 for the full control effect.

C/C=C(\C)C(=O)OCCc1ccccc1
inactive: Potency [1] | outcome [2] | Potency [3] | Potency [4] | Potency [5] | Potency [6] | outcome [7]

C=C(C)C1CC=C(C)C(=O)C1 (centres undefined)
inactive: Potency [1] | outcome [2] | Potency [4] | Potency [5] | Potency [8] | Potency [6] | Potency [9] | Potency [10] | outcome [7]

CC1(C)[C@H]2CC[C@](C)(C2)[C@H]1O
inactive: Potency [1] | outcome [2] | Potency [3] | Potency [4] | Potency [5] | Potency [10] | outcome [7]

OCC1CCC(CO)CC1 (centres undefined)
inactive: Potency [1] | outcome [2] | Potency [4] | Potency [5] | Potency [8] | Potency [6] | Potency [9] | Potency [10] | outcome [7]

Cc1c(C(=O)c2c[nH]n(C)c2=O)ccc(S(C)(=O)=O)c1C1=NOCC1
inactive: Potency [1] | outcome [2] | Potency [4] | Potency [5] | Potency [8] | Potency [6] | Potency [9] | Potency [10] | outcome [7]

C/C=C(\C)C(C)=O
inactive: Potency [1] | outcome [2] | Potency [3] | Potency [4] | Potency [6] | Potency [9] | Potency [10] | outcome [7]

CCN1CCCC1CN (centres undefined)
inactive: Potency [1] | outcome [2] | Potency [3] | Potency [4] | Potency [5] | Potency [9] | Potency [10]

Nc1nc(-c2ccccc2)c(Br)c(=O)[nH]1
inactive: Potency [1] | outcome [2] | Potency [4] | Potency [5] | Potency [8] | Potency [6] | Potency [9] | Potency [10] | outcome [7]

CC(=O)Nc1ccc(OC(=O)c2ccccc2OC(C)=O)cc1
inactive: Potency [1] | outcome [2] | Potency [4] | Potency [5] | Potency [6] | Potency [9] | Potency [10] | outcome [7]

CC(C)c1ccc(C=O)cc1
inactive: Potency [1] | outcome [2] | Potency [4] | Potency [5] | Potency [8] | Potency [9] | Potency [10] | outcome [7]

CCCc1ccc(O)cc1
inactive: Potency [1] | outcome [2] | Potency [5] | Potency [8] | Potency [6] | Potency [10] | outcome [7]

Cc1ccc2c(c1)C(=O)c1ccccc1C2=O
inactive: Potency [1] | outcome [2] | Potency [4] | Potency [5] | Potency [8] | Potency [6] | Potency [9] | Potency [10] | outcome [7]

NCCOCCN
inactive: Potency [1] | outcome [2] | Potency [4] | Potency [5] | Potency [8] | Potency [9] | Potency [10] | outcome [7]

OCC1(CO)COCOC1
inactive: Potency [1] | outcome [2] | Potency [4] | Potency [5] | Potency [8] | Potency [6] | Potency [10] | outcome [7]

CC1=C(O)C(=O)C(C)O1 (centres undefined)
inactive: Potency [1] | outcome [2] | Potency [4] | Potency [5] | Potency [6] | Potency [9] | Potency [10] | outcome [7]

N[C@@H](CSCCCO)C(=O)O
inactive: cytotoxicity increase [1] -15.5% [at 15.8 µM] | activity change, negative = cytotoxic [2] 2.25% [at 15.8 µM] | cytotoxicity increase [4] -14.5% [at 15.8 µM] | activity change, negative = cytotoxicity [5] -0.729% [at 15.8 µM] | cytotoxicity increase [8] -0.789% [at 15.8 µM] | cytotoxicity [6] -7.54% [at 15.8 µM] | cytotoxicity increase [10] -2.04% [at 15.8 µM] | activity change, negative = cytotoxic [7] 0.578% [at 15.8 µM]
